Each structure is given as a SMILES string. Inconclusive results are not listed. Active and inactive are the calls of the source. Calls come from the whole dose curve; as a rule, active = well fitted inhibition curve with a large enough effect; inconclusive = small, poorly fitted or top-dose-only effect; inactive = flat fitted curve, though single readings scatter.

Chain of Phospholipid hydroperoxide glutathione peroxidase GPX4 (Homo sapiens) (P36969 whole entry, looked up): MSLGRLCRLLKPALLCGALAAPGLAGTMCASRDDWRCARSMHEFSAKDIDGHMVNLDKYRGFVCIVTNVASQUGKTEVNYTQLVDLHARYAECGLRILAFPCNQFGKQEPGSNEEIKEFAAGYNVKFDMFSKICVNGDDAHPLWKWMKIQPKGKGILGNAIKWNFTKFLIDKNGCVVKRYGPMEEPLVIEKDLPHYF

The first assay deals with Phospholipid hydroperoxide glutathione peroxidase GPX4 (Homo sapiens) (UniProt P36969). Briefly: Primary qHTS Assay for Inhibitors of Recombinant Selenoprotein Glutathione Peroxidase 4 (GPX4) (AID 1845192). For activity change, negative = inhibition: % is set by controls: 0 for no effect and ±100 for the full control effect. Note: nearly all actives have a fitted effect of over 65% in size. Note: potency is the fitted concentration of half-maximal effect. Conditions: recombinant GPX4, GR-coupled NADPH fluorescence, 15 min; series mostly up to 50 µM; activity change, negative = inhibition: at the top concentration. In short, it runs like this:
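Steps: GPX4 plus compound, 30 min RT; add GR/GSH/NADPH master mix; start with cumene hydroperoxide; read 340/450 nm fluorescence at 0 and 15 min. Finals were 200 nM GPX4, 1 mM GSH, 0.5 mM CHP, 0.5 mM NADPH, 100 nM GR.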
Take `Cc1c(C(=O)NCCCO)cnn1-c1nc(-c2cccc(C(F)(F)F)c2)cs1`: the “activity change, negative = inhibition” value is -14.6% (inactive).

For `COc1cccc(NC[C@@H](O)Cn2c3ccc(Br)cc3c3cc(Br)ccc32)c1`, the “activity change, negative = inhibition” value was 4.04% (inactive).

In the case of `C[C@@H](O[C@H]1OCCN(Cc2n[nH]nc2CN(C)C)[C@H]1c1ccc(F)cc1)c1cc(C(F)(F)F)cc(C(F)(F)F)c1`, the “activity change, negative = inhibition” value is -5.13% (inactive). The same measure, in the same setting: with `CC[C@H](C)[C@H]1O[C@]2(CC[C@@H]1C)C[C@@H]1C[C@@H](C/C=C(\C)[C@@H](O[C@H]3C[C@H](OC)[C@@H](O[C@H]4C[C@H](OC)[C@@H](O)[C@H](C)O4)[C@H](C)O3)[C@@H](C)/C=C/C=C3\CO[C@@H]4[C@H](O)C(C)=C[C@@H](C(=O)O1)[C@]34O)O2` the figure was -12.6% (inactive); with `Cc1cc(CN)cc(C)c1NC(=O)c1ccc(-c2cc(Cl)ccc2Cl)o1`, -10.2% (inactive). The same measure, in the same setting: with `c1ccc(-c2cnc(Nc3ccc(OCCN4CCCC4)cc3)s2)cc1` the figure was -7.9% (inactive); with `CC1(C)SC2C(NC(=O)[C@H](NC(=O)N3CCNC3=O)c3ccccc3)C(=O)N2C1C(=O)O` (stereo partly specified), -12.1% (inactive). Still for that read-out and setting: the figure for `CC1(C)SC2C(NC(=O)[C@H](C(=O)O)c3ccsc3)C(=O)N2C1C(=O)O` (stereo partly specified) is -11.6% (inactive); for `COc1ccc(-c2nc(-c3cc(C(F)(F)F)cc(C(F)(F)F)c3)n(Cc3ccc(C(N)=O)cc3)c2-c2ccc(OC)cc2)cc1` it is -21.5% (inactive). As to `Fc1ccccc1CNCc1ccc(-c2ccnc3[nH]ccc23)cc1`, the Potency was 16.1 µM (active). In the case of `CCCCc1nc(C)c(CC(=S)N(C)C)c(=O)n1Cc1ccc(-c2ccccc2-c2nn[nH]n2)cc1`, the “activity change, negative = inhibition” value was -27.2% (inactive). Same read-out and setting: with `CO[C@@H]1[C@@H](O[C@H]2O[C@@H](C)[C@H](O[C@@H]3C[C@](C)(O)[C@H](O)[C@@H](C)O3)[C@@H](N(C)C)[C@@H]2O)[C@@H](CC=O)C[C@@H](C)[C@@H](O[C@H]2CC[C@H](N(C)C)[C@H](C)O2)/C=C/C=C/C[C@@H](C)OC(=O)C[C@H]1O` the figure was -10.2% (inactive). On the same count and under the same terms, the figure for `CNc1nc(-c2ccc3c(N)n[nH]c3c2)cc(N2CC(C(=O)NC3CCCCC3)CCC2C)n1` (stereo unspecified) is -4.78% (inactive); for `CNc1cc(OC)c(C(=O)N[C@@H]2CCN(Cc3ccccc3)[C@@H]2C)cc1Cl` it is -0.913% (inactive).

Take `CCOC(=O)CCC(=O)O[C@H]1[C@H](O[C@@H]2[C@@H](C)[C@H](O[C@H]3C[C@@](C)(OC)[C@@H](O)[C@H](C)O3)[C@@H](C)C(=O)O[C@H](CC)[C@@](C)(O)[C@H](O)[C@@H](C)C(=O)[C@H](C)CC2(C)O)O[C@H](C)C[C@@H]1N(C)C` (stereo partly specified): the Potency result was “inactive”. The same measure, in the same setting: the entry for `CC(=O)Nc1ccc(C(=O)Nc2ccccc2N)cc1` is “inactive”. On to `C[C@H](NC(=O)C(C)(C)Oc1ccc(C(F)(F)F)cn1)[C@@H](Cc1ccc(Cl)cc1)c1cccc(C#N)c1`, for which the “activity change, negative = inhibition” value was -24.8% (inactive). For `CC(CCC1(O)OC2CC3C4CC=C5CC(O[C@@H]6O[C@H](CO)[C@@H](O[C@@H]7O[C@H](CO)[C@@H](O)[C@H](O)[C@H]7O)[C@H](O)[C@H]6O[C@@H]6O[C@@H](C)[C@H](O)[C@@H](O)[C@H]6O)CCC5(C)C4CCC3(C)C2C1C)CO[C@@H]1O[C@H](CO)[C@@H](O)[C@H](O)[C@H]1O` (stereo partly specified), the “activity change, negative = inhibition” value is 2.2% [at 15.3 µM] (inactive). `C[C@@H](CN1CCC(n2c(=O)[nH]c3cc(Cl)ccc32)CC1)NC(=O)c1ccc2ccccc2c1`: the “activity change, negative = inhibition” value is -4.22% (inactive). Consider `CC(C)c1ccc(NC(=O)C(c2ccccc2)N(C)C(=O)Cc2c[nH]c3ccccc23)cc1` (stereo unspecified), for which the “activity change, negative = inhibition” value was -16.7% (inactive). On the same count and under the same terms, the figure for `CCCCC(=O)N(Cc1ccc(-c2ccccc2-c2nn[nH]n2)cc1)C(C(=O)O)C(C)C` (stereo unspecified) is 9.19% (inactive); for `CCCCc1nc(Cl)c(CO)n1Cc1ccc(-c2ccccc2-c2nnn[nH]2)cc1` it is 11.8% (inactive); for `C=C1C(=O)O[C@@H]2[C@H]1[C@H](O)C[C@]1(C)[C@@H](O)CC=C(C)[C@@H]21` it is 0.947% (inactive). Still for that read-out and setting: the figure for `CCNC(=O)[C@@H]1CCCN1C(=O)[C@H](CCCN=C(N)N)NC(=O)[C@H](CC(C)C)NC(=O)[C@@H](CC(C)C)NC(=O)[C@H](Cc1ccc(O)cc1)NC(=O)[C@H](CO)NC(=O)[C@H](Cc1c[nH]c2ccccc12)NC(=O)[C@H](Cc1cnc[nH]1)NC(=O)[C@@H]1CCC(=O)N1` is -16.6% [at 27.8 µM] (inactive). The same measure, in the same setting: the figure for `COc1ccc(C2(CNC(=O)[C@](C)(Cc3c[nH]c4ccccc34)NC(=O)Nc3ccc([N+](=O)[O-])cc3)CCCCC2)nc1` is -3.51% (inactive); for `CCN(CC)Cc1cccc(/C=C/c2nc3ccc(F)cc3c(=O)n2-c2ccccc2Cl)n1` it is -5.98% (inactive). Consider `C=C(C(=O)O)C1CC2=C(C)C(=O)CC2C(C)CC1O` (stereo unspecified), for which the outcome was inactive.

In another assay the target is Luciferin 4-monooxygenase (Photinus pyralis) (UniProt P08659). Briefly: Primary firefly luciferase (FLuc) qHTS assay for identification of artifact compounds. (AID 1845220).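 For activity change, negative = inhibition: plate controls were DMSO vehicle for no effect and no enzyme for full effect.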 Note: nearly all actives have a fitted effect of over 60% in size. Conditions: purified firefly luciferase, luminescence, 5 min; series mostly up to 54.1 µM; activity change, negative = inhibition: at the top concentration. In short, it runs like this:
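Enzymatic FLuc inhibition assay: compounds pre-exposed to luciferin/ATP (10 uM each) for 15 min, then purified P. pyralis enzyme at 10 nM added. Read-out: luminescence at 5 min.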
Consider `CC(C)n1cnc2c(Nc3cccc(Cl)c3)nc(NCCO)nc21`, for which the outcome was inactive. Same read-out and setting: the entry for `COc1ccc(-c2c(C)c(C(=O)NN3CCCCC3)nn2-c2ccc(Cl)cc2Cl)cc1` is “inactive”.

With `O=C(CC1NCCC[C@H]1O)Cn1cnc2cc(Br)c(Cl)cc2c1=O` (stereo partly specified), the “activity change, negative = inhibition” value was -11.4% (inactive). Take `Cc1c(C(=O)NCCCO)cnn1-c1nc(-c2cccc(C(F)(F)F)c2)cs1`: the outcome was inactive.

These data come from PubChem BioAssay (NCATS).
